For 40 compounds, Potency and activity change, negative = cytotoxicity results are on record in PubChem BioAssay (Tox21).

Molecules are shown by their SMILES. Records with an inconclusive call do not appear. Entries that show only a call come without a potency. A number with no mark means an inactive call. Active and inactive are the calls of the source. The call rests on the fitted dose curve; in most records, active means well fitted cell-killing curve with a large enough effect in the repeat runs; inconclusive means weak or mixed curves, or effect the other way; inactive means flat fitted curve, though single readings scatter.
Potency means the concentration at half of the fitted maximal effect.

This test is described as follows: qHTS RealTime-Glo MT Cell Viability Assay in HepG2 cells - 0 hour (AID 1224889). Further: nearly all actives have a fitted effect of over 50% in size. As to conditions: RealTime-Glo luminescence; series mostly up to 76.8 µM. The source says:
U.S. Tox21 Program National Center for Advancing Translational Sciences [NCATS] NIH Chemical Genomics Center [NCGC] U.S. Environmental Protection Agency [EPA] National Institutes of Environmental Health Sciences [NIEHS] National Toxicology Program [NTP] U.S. Food and Drug Administration [FDA] Tox21 Assay Overview: Measure of cell viability is critical in the cell-base assay. Analysis of cell viability is necessary for the characterization of cell responses to cytotoxic drugs and environmental stress. A RealTime-Glo MT Cell Viability Assay to monitor cell viability in real time of continues cell culture during 40 hours of compound treatment was used to screen Tox21 10K library compounds in HepG2 cells. The RealTime-Glo MT Cell Viability Assay is a nonlytic, homogeneous, bioluminescent method to measure cell viability in real time using a simple, plate-based method. The assay involves adding NanoLuc luciferase and a cell-permeant prosubstrate to cells in culture. Viable cells reduce the proprietary prosubstrate to generate a substrate for NanoLuc luciferase. This substrate diffuses from cells into the surrounding culture medium, where it is rapidly used by the NanoLuc Enzyme to produce a luminescent signal. The signal correlates with the number of viable cells, making the assay well suited for cytotoxicity studies.
Tox21 Assay Protocol Summary: The mixture of HepG2 cell suspension and reagents were dispensed at 600cells/6 ul/well in 1536-well tissue culture treated black solid bottom plates using a Multidrop dispenser. After the assay plates were incubated at a 37 C/5% CO2 incubator for 5 hours, 23 nL of compounds dissolved in DMSO, positive and negative controls was transferred to the assay plate by a pintool work station. The plates were incubated at 37 C for 40 hours. The luminescence intensity were measured at 0h, 8h, 16h, 24h, 32h and 40h time points using ViewLux plate reader during compound treatment.
For orientation: qHTS replaces the single test concentration by a dilution series.
Consider `CCn1nc(Cc2ccccc2)cc1C1CCN(C[C@H]2C[C@H](N(C)[C@@H](C(=O)O)C(C)C)C[C@@H]2c2cccc(F)c2)CC1`, for which the Potency result is “inactive”. Consider `CC1=C(C)C(=O)C(CCCCC#CCCCC#CCO)=C(C)C1=O`, for which the Potency result was “inactive”. Regarding `CC(C)CCCCCCCOC(=O)c1ccc(C(=O)OCCCCCCCC(C)C)c(C(=O)OCCCCCCCC(C)C)c1`, the Potency result was “inactive”. Still for that read-out and setting: the result for `COC(=O)Cc1cccc2ccccc12` reads “inactive”; that for `Cc1c(N=C=O)cccc1N=C=O`, “inactive”; that for `CC(C)CCCCCOC(=O)CS`, “inactive”. On the same count and under the same terms, the entry for `N#C[C@@H]1CC(F)(F)CN1C(=O)CNC1CC2CCC(C1)N2c1ncccn1` (stereo not given in full) is “inactive”; for `O=C(c1ccc(Cl)cc1)c1ccc(Cl)cc1` it is “inactive”; for `O=Cc1ccc([N+](=O)[O-])cc1` it is “inactive”. For `NC(=O)c1ccccc1`, the Potency result was “inactive”.

With `CCOc1ccccc1O`, the Potency entry is “inactive”. `CC(C)C/C=C(\C=O)c1ccccc1`: the Potency entry is “inactive”. Same read-out and setting: the result for `CCCCCCOC(=O)c1ccccc1` reads “inactive”; that for `Nc1ncnc2c1ncn2[C@@H]1O[C@H](CO)[C@@H](O)[C@H]1O`, “inactive”; that for `CCC(C)C1N=C(C)C(C)S1` (stereo not given), “inactive”.

In the case of `O=C(O)COCC(=O)O`, the Potency entry is “inactive”.

On to `O=C(O)c1ccncc1`, for which the Potency entry is “inactive”.

On to `CCCc1nc(C)c2c(=O)[nH]c(-c3cc(S(=O)(=O)N4CCN(CC)CC4)ccc3OCC)nn12`, for which the Potency entry was “inactive”. As to `CCCCCCCCCCCC(=O)OCC`, the Potency result was “inactive”. On to `CC(COc1ccccc1)NC(C)C(O)c1ccc(O)cc1` (stereo not given), for which the Potency entry is “inactive”. The same measure, in the same setting: the entry for `COc1ccc(C(=O)Nc2ccccc2)cc1[N+](=O)[O-]` is “inactive”. Turning to `CC(C)(C)c1cc(C=O)cc(C(C)(C)C)c1O`, the Potency result is “inactive”. Turning to `CCN(CCCCOC(=O)c1ccc(OC)c(OC)c1)C(C)Cc1ccc(OC)cc1` (stereo not given), the Potency entry was “inactive”. As for `CC(=O)c1ccc(Cl)c(Cl)c1Cl`, the Potency result is “inactive”.

With `O=C(O)c1c2ccccc2cc2ccccc12`, the Potency entry was “inactive”. For the compound `OCCCO`, the Potency result was “inactive”.

On to `CCCN(C1CCN(C(=O)C2CCNCC2)CC1)[C@@H]1CCc2ccc(OC)cc2C1`, for which the Potency entry was “inactive”. Turning to `C=C(C)C(=O)OCCCCCCCCCCOC(=O)C(=C)C`, the Potency entry was “inactive”. Take `Cc1cc(SC2=C(O)C[C@@](CCc3ccc(N)cc3)(C(C)C)OC2=O)c(C(C)(C)C)cc1CO`: the Potency was 19.5 µM (active). Turning to `CC(Cc1ccccc1)(NC(=O)CN)c1ccccc1` (stereo not given), the Potency result is “inactive”. As for `[O-][n+]1ccc(Cl)cc1`, the Potency result is “inactive”. Still for that read-out and setting: the entry for `CCc1cnc(C(=O)O)c(C(=O)O)c1` is “inactive”.

For `COc1ccc(CN(CCN(C)C)c2ncccn2)cc1`, the Potency result was “inactive”. On to `C[C@H](N)C(=O)N[C@@H](C)C(=O)NC1[C@H]2CN(c3nc4c(cc3F)c(=O)c(C(=O)O)cn4-c3ccc(F)cc3F)C[C@@H]12` (stereo not given in full), for which the Potency entry was “inactive”. As to `CC(C)(Cc1c[nH]c2ccccc12)NCC(O)COc1ccccc1C#N` (stereo not given), the Potency result is “inactive”. As to `Nc1ccccc1Nc1ccccc1`, the Potency result is “inactive”. For the compound `COC(=O)/C=C/C(C)=C\C=C\C(C)=C\C=C\C=C(C)\C=C\C=C(C)\C=C\C(=O)O`, the Potency result is “inactive”. As to `COc1cccc([C@H](O)C2CCN(CCc3ccc(F)cc3)CC2)c1OC`, the Potency result was “inactive”. For `COC=O`, the activity change, negative = cytotoxicity was -11.5% [at 6.97 µM]. For `Clc1ccccc1-c1nc(-c2ccncc2)no1`, the Potency entry was “inactive”.
